Measurements: PubChem BioAssay (Tox21)
Records with an inconclusive call do not appear. Calls of active or inactive are those of the source. Unless noted, calls come from the whole dose curve; as a rule, active = well fitted curve in the direction sought with a large enough effect in the repeat runs; inconclusive = weak or mixed curves; inactive = no such curve, though single readings can be large; an effect the other way counts as inactive or inconclusive.

Experiments:
[1] = qHTS assay to identify small molecule antagonists of the sonic hedgehog signaling (Shh) pathway (AID 1259369; calls by dose curve; note: nearly all actives have a fitted effect of over 45% in size)
Method in brief: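 Read-out is luminescence from a firefly luciferase gene controlled by the Gli1 response element, in 3T3Gli1-Luc cells pre-incubated 4hr then exposed to compounds and conditioned medium for 24hr.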

[2] = molecular target: Estrogen receptor beta (Homo sapiens) (UniProt Q92731); assay: qHTS assay to identify small molecule agonists of the estrogen receptor beta (ER-beta) signaling pathway (AID 1259377; active = well fitted activation curve with a large enough effect in the signal ratio in the repeat runs, not every such curve was filed as active; the % refers to the signal ratio)
Method in brief: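 Measured by fluorescence intensity from a B/G FRET beta-lactamase substrate (2 h, room temperature) in ER-beta-UAS-bla HEK293T cells treated with DMSO-dissolved compounds for 16 hr at 37C and 5% CO2.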

[3] = molecular target: Estrogen receptor beta (Homo sapiens) (UniProt Q92731); assay: qHTS assay to identify small molecule antagonists of the estrogen receptor beta (ER-beta) signaling pathway (AID 1259378; active = well fitted inhibition curve with a large enough effect in the signal ratio in the repeat runs, not every such curve was filed as active; the % refers to the signal ratio)
Method in brief: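 ER-beta-UAS-bla HEK293T (GripTite) cells in 2% charcoal-stripped FBS medium were preincubated 6 hr at 37C, dosed with compound, then stimulated with 1 nM E2 (final) for 16 hr; beta-lactamase reporter read by B/G FRET fluorescence after 2 hr substrate loading.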

[4] = qHTS assay to identify small molecule agonists of the androgen receptor (AR) signaling pathway in the presence of an antagonist - cell viability counter screen (AID 1259379);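 note: MDA-kb2 human breast cancer cells carrying an MMTV luciferase reporter; series mostly up to about 92 µM; nearly all actives have a fitted effect of over 25% in size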
Method in brief: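 Each compound was tested at 15 concentrations on MDA-kb2 cells in the presence of 3.0uM nilutamide. Viability was measured by CellTiter-Fluor fluorescence after a 16 hr incubation at 37C in a CO2-free atmosphere.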

[5] = qHTS assay to identify small molecule agonists of the estrogen receptor beta (ER-beta) signaling pathway - cell viability counter screen (AID 1259380); note: nearly all actives have a fitted effect of over 30% in size
Method in brief: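 Compounds dissolved in DMSO were pin-transferred onto ER-beta-UAS-bla HEK293T cells that had settled 6 hr, and exposure ran 16 hr at 37C. Following the reporter read, CellTiter-Glo luminescence after 30 min at room temperature indicated cytotoxicity.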

[6] = qHTS assay to identify small molecule antagonists of the estrogen receptor beta (ER-beta) signaling pathway - cell viability counter screen (AID 1259382); note: series mostly up to about 92 µM; nearly all actives have a fitted effect of over 55% in size
Method in brief: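 CellTiter-Glo ATP luminescence measured after the LiveBLAzer read in the same wells; ER-beta-UAS-bla HEK293T cells, 16 hr compound treatment with 1nM 17-beta-estradiol agonist at 37C, 5% CO2.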

[7] = molecular target: Estrogen receptor (Homo sapiens) (UniProt P03372); assay: qHTS assay to identify small molecule agonists of the estrogen receptor alpha (ER-alpha) signaling pathway in the presence of an antagonist (AID 1259383; calls by dose curve; note: top concentration of the series differs between compounds; nearly all actives have a fitted effect of over 15% in size)
Method in brief: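 Luminescent ERE-luciferase reporter, VM7Luc4E2 cells (endogenous ER-alpha); 10.0nM ICI-182,780 final; 15-point compound titration; 22hr at 37C; ONE-Glo, 30min RT.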

[8] = qHTS assay to identify small molecule agonists or antagonists of the thyroid stimulating hormone receptor (TSHR) signaling pathway - wild type cell line counter screen (AID 1259384; calls by dose curve)
Method in brief: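 Wild-type HEK293 cells were plated 18 h at 37 C/5% CO2, pin-dosed with compound plus Ro20-1724 medium, held 30 min at room temperature, then given cAMP-d2 and anti-cAMP-cryptate; fluorescence was read after 1 h. Fifteen concentrations, triplicate.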

[9] = molecular target: Thyrotropin receptor (Homo sapiens) (UniProt P16473); assay: qHTS assay to identify small molecule antagonists of the thyroid stimulating hormone receptor (TSHR) signaling pathway (AID 1259385; calls by dose curve; note: nearly all actives have a fitted effect of over 20% in size)
Method in brief: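 TSHR-HEK293 cells were plated and held 18 h at 37C/5% CO2, then given compound plus Ro20-1724 and stimulated with TSH at 1.5 ng/mL final. After 30 min at room temperature, cAMP was detected with cAMP-d2/anti-cAMP-cryptate (1 h) by fluorescence.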

[10] = qHTS assay to identify small molecule agonists of the estrogen receptor alpha (ER-alpha) signaling pathway in the presence of an antagonist - cell viability counter screen (AID 1259386);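 note: series mostly up to about 92 µM; cells exposed to compounds for 22 h at 37 °C before the viability read; nearly all actives have a fitted effect of over 30% in size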
Method in brief: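 Using estrogen-depleted VM7Luc4E2 cells, the 15-concentration compound series was applied together with 10.0nM ICI-182,780 and incubated 22hr at 37C/5% CO2. Cell viability was then scored by CellTiter-Fluor.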

[11] = molecular target: Progesterone receptor (Homo sapiens) (UniProt P06401); assay: qHTS assay to identify small molecule agonists of the progesterone receptor (PR) signaling pathway (AID 1346784; calls by dose curve; note: nearly all actives have a fitted effect of over 30% in size)
Method in brief: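 The screen uses PR-UAS-bla HEK 293T cells in charcoal-stripped serum (2%). Compounds are applied for 16 hr at 37C after a 6 hr pre-incubation, and reporter activity is detected with a FRET beta-lactamase substrate after 2 hr at room temperature.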

[12] = molecular target: Progesterone receptor (Homo sapiens) (UniProt P06401); assay: qHTS assay to identify small molecule antagonists of the progesterone receptor (PR) signaling pathway (AID 1346795; active = well fitted inhibition curve with a large enough effect in the signal ratio in the repeat runs, not every such curve was filed as active; the % refers to the signal ratio)
Method in brief: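 After 6 hr plating at 37C in 2% stripped-serum medium, PR-UAS-bla HEK293T cells got compounds, then 1 nM R5020. Sixteen hours later, LiveBLAzer substrate was applied for 2 hr at room temperature and fluorescence was recorded.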

[13] = qHTS assay to identify small molecule antagonists of the progesterone receptor (PR) signaling pathway - cell viability counter screen (AID 1346798); note: series mostly up to about 92 µM; nearly all actives have a fitted effect of over 50% in size
Method in brief: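 Viability was determined by ATP-based luminescence (CellTiter-Glo) in PR-UAS-bla HEK293T cells cultured in 2% charcoal-stripped serum and incubated 16 hr with compounds under R5020 stimulation.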

[14] = qHTS assay to identify small molecule agonists of the progesterone receptor (PR) signaling pathway - cell viability counter screen (AID 1346799; calls by dose curve; note: nearly all actives have a fitted effect of over 45% in size)
Method in brief: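 Viability was scored by ATP luminescence (CellTiter-Glo, 30 min, room temperature) in the same wells used for the reporter readout, after 16 hr compound exposure of PR-UAS-bla HEK293T cells.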

[15] = qHTS assay to identify small molecule antagonists of the TGF-beta/Smad signaling pathway - cell viability counter screen (AID 1346824); note: nearly all actives have a fitted effect of over 50% in size
Method in brief: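 SBE-bla HEK 293T cells were plated overnight at 37 C, then given compounds in DMSO plus TGF-beta1 (added as 0.25 ng/mL solution) for 5 hr. After the bla read, CellTiter-Glo was added to the same wells and luminescence read after 30 min at room temperature.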

[16] = qHTS assay to identify small molecule agonists of the TGF-beta/Smad signaling pathway - cell viability counter screen (AID 1346829); note: top concentration of the series differs between compounds; nearly all actives have a fitted effect of over 45% in size
Method in brief: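 In parallel with the Smad reporter read, viability of HEK 293T cells stably carrying SBE-bla is quantified by ATP luminescence following 5 hr compound treatment.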

[17] = Human pregnane X receptor (PXR) small molecule agonists, qHTS cell viability counter screen (AID 1346977); note: nearly all actives have a fitted effect of over 50% in size
Method in brief: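 HepG2 cells stably carrying the PXR-Luc reporter are cultured with 5% charcoal-stripped FBS and treated with compounds for 24hr. CellTiter-Fluor is added at 23hr and fluorescence is read after 1hr.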

[18] = qHTS assay to identify small molecule agonists of the TGF-beta/Smad signaling pathway (AID 1346859; active = well fitted activation curve with a large enough effect in the signal ratio in the repeat runs, not every such curve was filed as active; the % refers to the signal ratio; note: series mostly up to about 77 µM)
Method in brief: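 Dual-wavelength fluorescence (460/530 nm emission) quantified beta-lactamase expression under the Smad binding element in HEK 293T cells following 5 hr compound treatment at 37 C.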

[19] = molecular target: Thyrotropin-releasing hormone receptor (Homo sapiens) (UniProt P34981); assay: qHTS assay to identify small molecule antagonists of the thyrotropin-releasing hormone receptor (TRHR) signaling pathway (AID 1346877; active = well fitted inhibition curve with a large enough effect in the repeat runs, not every such curve was filed as active; note: series mostly up to about 51 µM)
Method in brief: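 Calcium signal in dye-loaded TRHR/HEK293 cells; compounds added 5 min before TRH (1 nM final); fluorescence monitored 3 min at 1 s steps.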

[20] = molecular target: Thyrotropin-releasing hormone receptor (Homo sapiens) (UniProt P34981); assay: qHTS assay to identify small molecule agonists of the thyrotropin-releasing hormone receptor (TRHR) signaling pathway (AID 1346891; calls by dose curve;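 note: HEK293 cells expressing TRHR with calcium dye readout; series mostly up to about 58 µM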)
Method in brief: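 Kinetic fluorescence (3 min, 1 s intervals) reported intracellular calcium after compound transfer onto TRHR-Hek293 cells pre-loaded with dye for 2 h at 37 °C.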

Measured: Potency

Sequence of Estrogen receptor (Homo sapiens) (P03372 whole entry, looked up): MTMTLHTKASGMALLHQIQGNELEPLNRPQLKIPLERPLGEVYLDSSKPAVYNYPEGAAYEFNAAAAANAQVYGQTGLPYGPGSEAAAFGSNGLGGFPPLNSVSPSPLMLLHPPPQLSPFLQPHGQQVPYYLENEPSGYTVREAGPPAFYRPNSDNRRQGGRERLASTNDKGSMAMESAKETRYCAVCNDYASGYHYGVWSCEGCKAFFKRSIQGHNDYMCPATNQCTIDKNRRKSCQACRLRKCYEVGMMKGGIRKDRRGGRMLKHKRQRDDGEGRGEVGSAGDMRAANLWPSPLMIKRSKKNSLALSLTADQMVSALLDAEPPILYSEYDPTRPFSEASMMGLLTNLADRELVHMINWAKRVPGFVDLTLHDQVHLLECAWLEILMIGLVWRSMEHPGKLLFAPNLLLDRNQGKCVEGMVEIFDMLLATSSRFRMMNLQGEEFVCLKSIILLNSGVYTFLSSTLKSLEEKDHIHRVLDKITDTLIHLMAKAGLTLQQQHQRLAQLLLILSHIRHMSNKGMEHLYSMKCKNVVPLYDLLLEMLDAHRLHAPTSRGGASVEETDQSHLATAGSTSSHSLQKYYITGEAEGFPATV
Sequence of Thyrotropin-releasing hormone receptor (Homo sapiens) (P34981 whole entry, looked up): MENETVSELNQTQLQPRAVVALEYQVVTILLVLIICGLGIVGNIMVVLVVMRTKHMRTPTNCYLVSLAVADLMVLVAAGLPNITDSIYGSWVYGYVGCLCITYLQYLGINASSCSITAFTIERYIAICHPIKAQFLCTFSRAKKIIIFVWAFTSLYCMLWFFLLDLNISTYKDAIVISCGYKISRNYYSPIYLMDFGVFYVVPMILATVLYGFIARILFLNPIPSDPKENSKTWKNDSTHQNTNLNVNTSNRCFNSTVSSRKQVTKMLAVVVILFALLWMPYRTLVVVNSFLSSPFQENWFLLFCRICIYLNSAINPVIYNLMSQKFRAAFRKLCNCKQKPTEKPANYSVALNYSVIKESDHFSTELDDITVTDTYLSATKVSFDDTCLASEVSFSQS
Sequence of Progesterone receptor (Homo sapiens) (P06401 whole entry, looked up): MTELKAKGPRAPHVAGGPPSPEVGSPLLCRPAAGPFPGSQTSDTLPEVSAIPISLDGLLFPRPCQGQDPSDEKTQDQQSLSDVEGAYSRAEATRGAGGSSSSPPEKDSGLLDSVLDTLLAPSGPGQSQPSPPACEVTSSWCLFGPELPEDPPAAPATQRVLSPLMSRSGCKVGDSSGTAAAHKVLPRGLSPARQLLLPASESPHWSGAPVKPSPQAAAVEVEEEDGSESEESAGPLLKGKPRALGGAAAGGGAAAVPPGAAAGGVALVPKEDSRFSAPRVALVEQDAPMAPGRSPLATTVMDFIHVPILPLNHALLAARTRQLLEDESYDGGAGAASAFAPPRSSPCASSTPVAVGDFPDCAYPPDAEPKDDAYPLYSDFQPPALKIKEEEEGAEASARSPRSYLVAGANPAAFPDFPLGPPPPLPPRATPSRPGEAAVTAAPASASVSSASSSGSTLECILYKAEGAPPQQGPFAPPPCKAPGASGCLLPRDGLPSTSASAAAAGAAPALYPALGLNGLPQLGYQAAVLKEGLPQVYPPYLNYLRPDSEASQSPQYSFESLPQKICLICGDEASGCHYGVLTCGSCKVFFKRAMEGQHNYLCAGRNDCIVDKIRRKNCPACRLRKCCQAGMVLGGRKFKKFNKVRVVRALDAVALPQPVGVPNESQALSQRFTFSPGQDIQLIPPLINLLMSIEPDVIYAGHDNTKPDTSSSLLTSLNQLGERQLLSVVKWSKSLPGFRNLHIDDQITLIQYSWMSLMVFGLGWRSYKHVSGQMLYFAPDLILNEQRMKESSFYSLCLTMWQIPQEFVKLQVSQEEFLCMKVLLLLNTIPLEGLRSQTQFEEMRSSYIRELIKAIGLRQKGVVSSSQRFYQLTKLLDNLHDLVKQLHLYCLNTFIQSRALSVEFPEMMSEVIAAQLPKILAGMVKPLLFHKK
Sequence of Estrogen receptor beta (Homo sapiens) (Q92731 whole entry, looked up): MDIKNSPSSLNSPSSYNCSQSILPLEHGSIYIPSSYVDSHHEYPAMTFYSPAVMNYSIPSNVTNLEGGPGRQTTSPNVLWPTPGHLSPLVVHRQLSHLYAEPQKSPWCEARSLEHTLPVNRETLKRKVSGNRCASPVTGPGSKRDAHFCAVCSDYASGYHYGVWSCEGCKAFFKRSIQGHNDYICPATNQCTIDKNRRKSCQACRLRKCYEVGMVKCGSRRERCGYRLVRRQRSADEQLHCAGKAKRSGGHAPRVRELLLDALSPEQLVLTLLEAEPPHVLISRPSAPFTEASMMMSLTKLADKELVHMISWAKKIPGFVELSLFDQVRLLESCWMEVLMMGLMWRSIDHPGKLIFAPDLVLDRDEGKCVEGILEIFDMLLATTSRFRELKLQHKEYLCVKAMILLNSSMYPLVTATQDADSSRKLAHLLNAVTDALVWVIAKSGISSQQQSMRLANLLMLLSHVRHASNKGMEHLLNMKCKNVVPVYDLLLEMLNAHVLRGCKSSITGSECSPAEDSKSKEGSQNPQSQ
Sequence of Thyrotropin receptor (Homo sapiens) (P16473 whole entry, looked up): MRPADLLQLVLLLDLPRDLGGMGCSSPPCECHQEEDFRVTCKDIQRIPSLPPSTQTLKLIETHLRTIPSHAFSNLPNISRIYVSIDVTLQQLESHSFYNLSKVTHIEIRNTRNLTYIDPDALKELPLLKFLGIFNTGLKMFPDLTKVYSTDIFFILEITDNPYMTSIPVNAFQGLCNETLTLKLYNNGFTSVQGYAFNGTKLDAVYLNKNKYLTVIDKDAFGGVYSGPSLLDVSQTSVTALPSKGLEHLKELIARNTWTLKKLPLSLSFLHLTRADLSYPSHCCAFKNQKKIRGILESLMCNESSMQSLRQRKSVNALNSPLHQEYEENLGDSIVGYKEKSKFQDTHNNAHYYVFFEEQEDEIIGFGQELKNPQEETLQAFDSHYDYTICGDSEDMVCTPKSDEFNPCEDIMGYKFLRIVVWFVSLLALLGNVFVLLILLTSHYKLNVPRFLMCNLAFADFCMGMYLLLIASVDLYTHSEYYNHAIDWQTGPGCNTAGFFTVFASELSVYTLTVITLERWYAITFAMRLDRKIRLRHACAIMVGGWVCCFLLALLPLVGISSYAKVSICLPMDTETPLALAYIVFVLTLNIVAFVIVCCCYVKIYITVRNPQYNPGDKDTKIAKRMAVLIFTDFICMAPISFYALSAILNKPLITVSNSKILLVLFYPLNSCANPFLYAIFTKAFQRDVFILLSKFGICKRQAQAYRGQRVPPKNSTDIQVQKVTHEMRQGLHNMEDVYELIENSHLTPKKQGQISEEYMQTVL

FC1(F)C(F)(F)C(F)(F)C2(F)C(F)(F)C(F)(F)C(F)(F)C(F)(F)C2(F)C1(F)F (stereo not given)
not listed: [18] | [19] | [20]
inactive: all other assays above

CC(C)=CCCC(C)CC(=O)O (stereo not given)
not listed: [7] | [16]
inactive: all other assays above

COC(=O)c1cc(C(=O)OC)cc(S(=O)(=O)O)c1
not listed: [7] | [12] | [13] | [16] | [18] | [19]
inactive: all other assays above

COC(=O)CC(C)=O
not listed: [7] | [19]
inactive: all other assays above

CCO/C([O-])=N/c1c[n+](N2CCOCC2)no1
not listed: [15]
inactive: all other assays above

CC(C(=O)O)c1ccc(CC2CCCC2=O)cc1 (stereo not given)
not listed: [5] | [9] | [16]
inactive: all other assays above

CCN1CCC[C@H]1CNC(=O)c1cc(S(N)(=O)=O)ccc1OC
not listed: [7] | [8] | [19]
inactive: all other assays above

C=C1CC[C@H]2C[C@@H]1C2(C)C
not listed: [12]
inactive: all other assays above

COC(=O)c1ccc(C)cc1C1=NC(C)(C(C)C)C(=O)N1 (stereo not given)
not listed: [7] | [8] | [9] | [19]
inactive: all other assays above

O=C(O)Cc1ccc(CCNS(=O)(=O)c2ccc(Cl)cc2)cc1
not listed: [8] | [13] | [15]
inactive: all other assays above

CCC(C)C1CCCCC1=O (stereo not given)
not listed: [5] | [11] | [12] | [14] | [16] | [18]
inactive: all other assays above

C1CN(CCOCCN2CCOCC2)CCO1
not listed: [16] | [18] | [19] | [20]
inactive: all other assays above

Nc1c[n+](N2CCOCC2)no1
inactive: all assays above

NC(=O)Nc1ccccc1
not listed: [19] | [20]
inactive: all other assays above

NC(=O)c1cn(Cc2c(F)cccc2F)nn1
not listed: [7] | [8] | [14] | [19] | [20]
inactive: all other assays above
